Sampled rows, rich in hits. Any-hit rate of the full collection: about 3%.
CF NFkB inh = inhibitors of PAF-induced NF-kB signaling, primary screen, cell-based, GFP fluorescence, uHTS. KKLEB NF-kB-GFP reporter, GFP fluorescence overnight. inhibition, % at 5 µM. hit rate 0.86% among 360,000. AID 588850, 2011;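 active = at least 50% inhibition at 5 µM, scaled per plate between neutral and stimulator controls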;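 note: PAF is a Pseudomonas aeruginosa culture filtrate used as stimulus; plate controls were PAF-stimulated DMSO wells for no effect and unstimulated DMSO wells for full effect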
HIF-2a block = HIF-2a reporter inhibitors, primary screen, luminescence, 786-0 RCC cells; 786-0 RCC cells HIF-2a reporter, luciferase luminescence, overnight; inhibition, % at 18.8 µM; hit rate 0.72% among 360,000;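 active = inhibition of the luminescence signal of 40% or more relative to plate controls, in a single-dose primary screen at 18.75 µM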
MITF TRPM1 inh = inhibitors of MITF-dependent TRPM1 promoter reporter, primary screen, cell-based, SK-MEL-5, single point, luciferase; SK-MEL-5 TRPM1 promoter luciferase, 24 h; hit rate 0.83% among 330,000; inhibition, % at 12.5 µM; AID 488899, 2010;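 active = mean inhibition across replicates of 60% or more, whatever share of single replicates reaches that level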
LMP1 NFkB inh = EBV LMP1-driven NF-kappaB luciferase reporter inhibitors, primary screen, cell-based, luminescence, single point; hit rate 0.69% among 350,000; LMP1-induced NF-kappaB luciferase reporter cells; inhibition, % at 12.5 µM; AID 504558, 2011; in the data active = inhibition above about 41%;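 note: 0% = neutral control wells and 100% = reference inhibitor control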
Peg3 promoter = Peg3 promoter-driven luciferase inhibitors, primary screen, cell-based, HeLa, luciferase luminescence | hit rate 1.7% among 360,000 | HeLa PEG-Prom luciferase reporter, overnight | AID 588405, 2011 | inhibition, % at 20 µM;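 active = inhibition of at least 50% at 20 µM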
KKLEB cytotox = cytotoxicity in KKLEB CF airway cells, primary screen, cytotoxicity control for CF NF-kB inhibitor project, cell-based, uHTS, fluorescence assay plates. AID 602141, 2011. hit rate 0.36% among 360,000. KKLEB CF airway cells viability, ATPlite luminescence, overnight; hits give low values; cells stimulated with P. aeruginosa culture filtrate. activity change (cytotoxicity), % at 5 µM;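 active = corrected activity change at or below -50% at 5 µM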
CF NFkB conf = inhibitors of PAF-induced NF-kB signaling, retest, confirmation, cell-based, GFP fluorescence, single concentration; AID 602472, 2012; shares compounds with CF NFkB inh; hit rate 64% among 1,300; KKLEB CF airway cells, overnight; inhibition, % at 5 µM; in the data active = inhibition above about 40%;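 note: stimulus PAF is a Pseudomonas aeruginosa filtrate and not platelet activating factor; plate controls were DMSO wells with stimulus for no effect and unstimulated DMSO wells for full effect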
* marks the source's active call; other numbers are inactive results; ? = inconclusive; · = not tested or not shown.

SMILES | CF NFkB inh | HIF-2a block | MITF TRPM1 inh | LMP1 NFkB inh | Peg3 promoter | KKLEB cytotox | CF NFkB conf
CN(C)S(=O)(=O)c1ccc2nc(NC(=O)c3cccnc3)sc2c1 | 16 | -224 | -57 | -23 | -171 | -7 | ·
COc1ccccc1-c1cc(NC=O)c2ncc(-c3cccc(C(C)=O)c3)n2c1 | 59* | -29 | · | · | 42 | -19 | 44*
O=C1OC(c2ccccc2)(c2cc(Br)ccc2O)c2ccccc21 (configuration not stated) | 75* | 32 | -8 | -2 | 104* | -20 | 49*
COc1ccc(/C=N/NC(=O)Nc2cccc3nsnc23)c(OC)c1 | 14 | 24 | -15 | 5 | -5 | -1 | ·
Cc1nc2sc(C(N)=O)c(N)c2c(C)c1CC(=O)c1ccccc1 | 59* | -44 | -52 | 11 | -110 | -6 | 75*
CCN(CC)Cc1c(O)ccc2occ(C(=O)c3ccc(OC)cc3)c12 | -5 | 29 | -2 | 4 | 4 | 4 | ·
c1ccc2c(-c3cncc4ccccc34)cncc2c1 | 76* | 35 | -3 | 9 | 20 | -32 | 43*
Oc1cc(NCc2ccc(F)cc2)cc2cccnc12 | 51* | 1 | 56 | 12 | 8 | 25 | 39
CCOC(CNc1ncnc2sc(-c3ccccc3)cc12)OCC | 4 | -38 | -31 | 9 | -26 | -12 | ·
CC(C)C1C(=O)N(Cc2cn(Cc3ccco3)nn2)CCS(=O)(=O)N1Cc1ccc(-c2ccc(F)cc2)cc1 (configuration not stated) | 56* | -32 | · | -3 | 21 | 13 | 35
COc1cccc(N2CCc3c(C)nc4ccc(Cl)cc4c32)c1 | -38 | 22 | 13 | -4 | 47 | -31 | ·
CC(=O)Nc1nc(C)c(-c2csc(Nc3cccc(C(C)=O)c3)n2)s1 | 81* | -10 | 65* | 27 | 49 | -44 | 82*
COc1ccc(COc2cc(-c3cccc(OC)c3)nc3ccc(NC(=O)c4cccnc4)cc23)cc1 | 80* | 17 | 4 | -14 | 54* | -17 | 92*
CC(C)CC(=O)NC(c1cccs1)c1ccc2cccnc2c1O (configuration not stated) | 6 | -50 | ? | 37 | 31 | -11 | ·
COc1cc(OC)c(NC(=O)c2ccccc2F)cc1Cl | -10 | -61 | -4 | -14 | -56 | -6 | ·
CS(=O)(=O)n1nc(OC(=O)c2cccc3ccccc23)cc1N | 66* | 10 | 19 | -30 | -32 | -34 | 17
CC/C(=N/Nc1ccc(Cl)cc1)c1cnnc(SC)n1 | -10 | 11 | -3 | 1 | 2 | 7 | ·
CCCCNC(=O)C1C(c2ccc(C(F)(F)F)cc2)=Nc2ccccc2N1C(=O)c1cccc2ccccc12 (configuration not stated) | · | 4 | · | · | · | · | ·
CN(C)c1ccc(/C=C/c2c([N+](=O)[O-])c(=O)n(C)c(=O)n2C)cc1 | -13 | -31 | 7 | 6 | 3 | 11 | ·
Cn1c(SCC(=O)N/N=C/c2cc([N+](=O)[O-])ccc2O)nnc1-c1ccccc1 | 4 | 3 | 5 | 18 | 19 | 8 | ·
Cc1cccc(Cn2cc(/C=C/[N+](=O)[O-])c3ccccc32)c1 | 3 | 36 | 19 | 2 | 48 | -5 | ·
Cc1cccc(N=c2oc3cc(O)ccc3cc2C(N)=O)c1 | 68* | -116 | -36 | -11 | -179 | -15 | 72*
Cc1nc2sc3c(NCc4ccco4)ncnc3c2c2c1COC(C)(C)C2 | 72* | 19 | -11 | 10 | -3 | -30 | 37
C/C=C/COC(=O)c1[nH]c2c(c1C)C(=O)CC(c1ccco1)C2 (configuration not stated) | 62* | 15 | · | 9 | -6 | -32 | 85*
